Reference: PubChem BioAssay AID2058 (Sanford-Burnham Center for Chemical Genomics, 2009)
Among all 290,000 compounds or so, about 150 (0.052%) were called active. This is one part of a sample in which actives are shown more often than they occur.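 Rule for the calls: active = inhibition of at least 50% with at least 30 cells and total cytoplasm GFP at most 10,000,000; inconclusive = under 30 cells or total GFP of 10,000,000 plus; inactive = the rest.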 Results with a measured potency or affinity are listed apart.

biological target: G-protein coupled receptor 35 (Homo sapiens) (UniProt Q9HC97); assay: GPR35 antagonists blocking zaprinast-driven arrestin recruitment, primary screen, imaging, U2OS, beta-arrestin-GFP, zaprinast agonist (AID 2058); conditions: U2OS GPR35 beta-arrestin-GFP translocation imaging, zaprinast antagonism; at 10 µM; stronger effect = higher value
Sequence (Q9HC97 whole entry, looked up): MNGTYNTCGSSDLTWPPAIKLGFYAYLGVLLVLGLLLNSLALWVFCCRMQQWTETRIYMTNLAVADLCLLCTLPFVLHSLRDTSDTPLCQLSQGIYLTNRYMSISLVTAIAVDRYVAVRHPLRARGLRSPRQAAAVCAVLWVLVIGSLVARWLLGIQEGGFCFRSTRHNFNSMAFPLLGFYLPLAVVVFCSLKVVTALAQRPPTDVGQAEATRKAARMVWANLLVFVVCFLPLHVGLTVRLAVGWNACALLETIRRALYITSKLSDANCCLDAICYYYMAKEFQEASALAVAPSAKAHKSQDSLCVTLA

inhibition, inactive:
O=C(O)c1ccc(COc2ccccc2[N+](=O)[O-])o1 9.8%, C=CCN1C(=O)/C(=C/C=C2/N(CC)c3ccc(S(=O)(=O)N(C)C)cc3N2CC)SC1=S 9.4%, O=C(CCS(=O)(=O)c1ccc(Br)cc1)NCCc1ccccc1 -8.4%, Cn1c(=O)cc(OCC(=O)NCCc2ccc(Cl)cc2)c2ccccc21 13.1%, COCCN(CC(=O)NC1CCCCC1)C(=O)/C=C/C(=O)c1ccc(OC)cc1O 15.7%, O=C(O)c1ccc(CSc2nc3ccc(NC(=O)c4ccccc4C(=O)O)cc3s2)cc1 -3.4%, CCOC(=O)CC1C(=O)NCCN1c1nc2ccc(C)cn2c(=O)c1/C=C1\SC(=S)N(C(C)CC)C1=O (stereo not given) 43.7%, O=C(CCC1N=C2c3ccccc3N=C(SCC(=O)NCC3CCCO3)N2C1=O)NCc1ccc(F)cc1 (stereo not given) -0.5%, CCCCCC(=O)N/N=C(\C)c1ccc(Cl)cc1 -9.2%, CCOC(=O)c1ccccc1NC(=O)Cn1cnc2c(oc3ccccc32)c1=O 8.3%, COc1ccc(C(=O)NNS(=O)(=O)c2ccccc2)cc1 -5.9%, O=C(Nc1ccccn1)C1(c2ccccc2)CCCC1 3%, Cc1ccccc1C(=O)N1CCCN(C(=O)c2ccccc2C)CC1 -12.2%, O=C(NCCN1CCN(c2ccccc2)CC1)C1CCN(S(=O)(=O)N2CCOCC2)CC1 17.1%, COc1cccc(C(=O)NC(=S)Nc2ccccc2N2CCCCC2)c1 9.4%, C=CCCCCCCCCc1nc(=S)[nH][nH]1 -18.8%, Cc1ccc2nc(/C(C#N)=C/c3ccccc3C(=O)O)[nH]c2c1 -7.1%, CCOc1ccc(CNc2ccc3c(c2)nc(C)n3C)cc1 4.9%, CCOC(=O)N1CC=C2C(C#N)=C(N)C(C#N)(C#N)[C@H](c3ccsc3)[C@H]2C1 7.2%, O=C(/C=C/c1ccccc1)NC(NC(=S)Nc1cc(Cl)ccc1Cl)C(Cl)(Cl)Cl (stereo not given) 27.8%, CCCCOC(=O)c1ccc(NC(=O)c2cc(Cl)c(Cl)cc2C(=O)O)cc1 -5.9%, CCN1/C(=C/C=C/C=C/C=C/c2sc3ccccc3[n+]2CC)Sc2ccccc21 44.3%, CCN(CC)c1ccc2c(Cl)cc(=O)oc2c1 4.5%, COC1CCN(C(=O)c2cc(COc3ccc(-n4cncn4)cc3)on2)CC1 17.9%, Cc1ccc(C(=O)C(C)OC(=O)c2cc3cc([N+](=O)[O-])ccc3oc2=O)cc1 (stereo not given) -8.8%
